An excerpt weighted towards active compounds, which were near 1.6% of everything screened.
KCNQ2 enhance – potentiators of rat KCNQ2 potassium channel | hit rate 0.54% among 310,000 | AID 2239, 2010 | CHO-K1 KCNQ2, FluxOR thallium flux fluorescence; active compounds read high | B-score at 10 µM | Potassium voltage-gated channel subfamily KQT member 2 (Rattus norvegicus), O88943;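 active = fluorescence ratio B-score at least 3 SD of library B-scores, with initial fluorescence B-score within 3 of them, cut at about 5.3 in these data; same plate scores as AID 2156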;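 note: B-score of peak minus minimum over baseline fluorescence ratio after K+ and Tl+ stimulus; positive B-score means potentiation of KCNQ2 with more thallium influx and brighter signal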
KCNQ2 block – rat KCNQ2 potassium channel inhibitors, primary screen, cell-based, CHO-K1, FluxOR thallium flux, B-score | Potassium voltage-gated channel subfamily KQT member 2 (Rattus norvegicus), O88943 | 20 min; active compounds read low | hit rate 1.1% among 310,000 | B-score at 10 µM;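 active = fluorescence ratio B-score at most minus 3 library SDs, with starting brightness B-score within 2 library SDs, cut at about -5.5 in these data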
KCNQ2 block conf – rat KCNQ2 potassium channel inhibitors, confirmation, cell-based, thallium flux; activity change, negative = inhibition, % at 10 µM; AID 493025, 2011; hit rate 57% among 1,000; KCNQ2-expressing cells, inhibition; active compounds read low; shares compounds with KCNQ2 block;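 note: 0% = vehicle wells and values are ratio percent relative to vehicle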
KCNQ1 spec – human KCNQ1 channel inhibition, counter-screen for KCNQ2 inhibitor project, cell-based, FluxOR thallium flux; shares compounds with KCNQ2 block; AID 493026, 2011; hit rate 15% among 1,000; KCNQ1-expressing cells, FluxOR thallium flux fluorescence; active compounds read low; activity change, negative = inhibition, % at 10 µM;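 active = activity change at least 3 SD of negative controls below their mean in both duplicate wells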;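 note: CHO cells stably transfected with KCNQ1 and depolarized by potassium stimulus; peak minus minimum fluorescence over baseline after thallium addition; 0% = vehicle negative control and -100% = blank without thallium stimulus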
CHO Tl ctr – thallium flux change in parental CHO cells, counter-screen for KCNQ2 inhibitor project; shares compounds with KCNQ2 block; active compounds read low; activity change, % at 10 µM; hit rate 14% among 1,000;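 note: 0% = vehicle negative controls with stimulus buffer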
KCNQ2 inh confirm – rat KCNQ2 channel inhibitors, confirmation, cell-based, automated patch clamp, single concentration; shares compounds with KCNQ2 block; KCNQ2-expressing cells, automated patch clamp current; AID 588531, 2011; calls only at 10 µM; hit rate 49% among 550
The depositor's hits bear a star; i = inactive; . = no result given; + = active, no number. Unless noted, the rule behind the calls is not given here.

SMILES	KCNQ2 enhance	KCNQ2 block	KCNQ2 block conf	KCNQ1 spec	CHO Tl ctr	others
CCOc1ccc(CNc2nc3ccccc3n2CCN2CCOCC2)cc1	.	i	.	.	.
O=C(COc1ccc(Cl)cc1Cl)NCCCCc1ccccc1	-7.8	-7.8*	i	i	i
CCC1(CC)NC(=O)N(CC(=O)OCC(=O)Nc2ncc(Cl)cc2Cl)C1=O	.	i	.	.	.
O=[N+]([O-])c1nn(-c2ccccc2)n(O)c1=NCCc1ccccc1	0.32	i	.	.	.
COc1cc(N)c(C(=O)c2nccc3cc(OC)c(OC)cc23)cc1OC	.	i	.	.	.
O=C(N/N=C/c1sc(N2CCOCC2)nc1-c1ccccc1)c1ccccc1F	.	i	.	.	.
Cn1c(=O)c2c(nc(SCC(=O)NC34CC5CC(CC(C5)C3)C4)n2C)n(C)c1=O	.	i	.	.	.
CC1CN(C(=O)CCC(=O)N2CCCCC2)c2ccccc2O1 (centres undefined)	0.3	i	.	.	.
CCOC(=O)N1CCC(N(CCN(C)C)C(=S)Nc2ccccc2OCC)CC1	.	i	.	.	.
CCN(CC)S(=O)(=O)c1ccc2oc(C(=O)NCCCN3CCOCC3)c(C)c2c1	0.04	i	.	.	.
CC1(C)NC(=O)N(CCSc2ccc(Cl)cc2)C1=O	1	i	.	.	.
COc1cc(C(=O)NCC(c2cccs2)N2CCc3ccccc32)cc(OC)c1OC (centres undefined)	-8.7	-8.7*	i	i	i
Cc1cc(C)nc(N2CCC(C(=O)NCc3ccco3)CC2)n1	0.65	i	.	.	.
O=C(NNC(=O)c1ccc(Cl)cc1Cl)c1ccncc1	.	i	.	.	.
Cc1c(NC(=O)CN2CCN(C(c3ccccc3)c3ccccc3)CC2)c(=O)n(-c2ccccc2)n1C	.	i	.	.	.
COc1ccc2[nH]c(CN3CCN(CC(C)C)C(CCO)C3)c(C)c2c1 (centres undefined)	0.07	i	.	.	.
Cc1ccc2c(c1)N(Cc1ccc3c(c1)OCO3)C(=O)C(C)O2 (centres undefined)	.	i	.	.	.
COc1cc(NC(=O)c2cc3cccc(OC)c3o2)cc(C(=O)Nc2cccc(C(F)(F)F)c2)c1	-7.6	-7.6*	i	i	i
CCCOc1ccc(-c2c(C(=O)N/N=C/c3ccsc3)nnn2-c2nonc2N)cc1	.	i	.	.	.
Cc1cccc(N2CCN(C(=O)C34CC5CC(CC(C5)C3)C4)CC2)c1C	-7.3	-7.3*	-20%*	i	i	KCNQ2 inh confirm=i
O=C(CN1C(=O)COc2ccccc21)NCCCN1CCN(c2ccccc2F)CC1	.	i	.	.	.
CCN1CCN(S(=O)(=O)c2cc(C(=O)O)ccc2Cl)CC1	.	i	.	.	.
COc1cccc(CN(C)C(=O)c2cc(-c3ccc(OC)c(OC)c3)nc3ccccc23)c1	-6	-6*	.	.	.
CC(CCc1ccccc1)NC(=O)CCc1cn(C)c2ccccc12 (centres undefined)	.	i	.	.	.
COc1ccccc1NC(=O)Nc1cc(C(C)C)ccc1C	1.2	i	.	.	.
SMILES	KCNQ2 enhance	KCNQ2 block	KCNQ2 block conf	KCNQ1 spec	CHO Tl ctr	others
COc1ccccc1N1CCN(C2=Nc3cccc4cccc2c34)CC1	-9	-9*	-34%*	i	i	KCNQ2 inh confirm=+
Cc1ccc2c(CN3CCCc4ccccc43)cc(=O)oc2c1C	.	i	.	.	.
COc1cc2c(cc1NC(=O)c1ccc(C(C)(C)C)cc1)CCCC2	-7.2	-7.2*	i	i	i
COc1ccc(-c2c[n+]3c4n2CCCCC4=C(c2ccc(Br)cc2)C3)cc1	-8.7	-8.7*	-33%*	i	i	KCNQ2 inh confirm=i
CCN(c1ccccc1C)S(=O)(=O)c1nnc(NC(=O)c2ccco2)s1	0.65	i	.	.	.
CN(Cc1ccccc1)S(=O)(=O)c1csc(C(N)=O)c1	.	i	.	.	.
CC(=O)C1=C(C)NC(SCC(N)=O)=C(C#N)C1CC(C)C (centres undefined)	.	i	.	.	.
CCOC(=O)Cc1csc(NC(=S)NC(=O)CC(C)C)n1	.	i	.	.	.
Cc1ccc(OCc2nnc(SCC(=O)Nc3cccc4ccccc34)n2-c2ccccc2)cc1	-8.5	-8.5*	i	i	i
CC(C)(C)n1nnnc1C(c1ccc(C#N)cc1)N1CCCC2(CCCCC2)C1 (centres undefined)	-7.1	-7.1*	-37%*	-38%*	-37%*	KCNQ2 inh confirm=i

Compound activity as filed in PubChem BioAssay.
